Experiment [1] addresses Tyrosine-protein kinase SYK (Homo sapiens) (UniProt P43405). As to conditions: at 10 µM.
Experiment [2] addresses T1, Mitogen-activated protein kinase kinase kinase 7 (Homo sapiens) (UniProt O43318).
T1 sequence (whole entry): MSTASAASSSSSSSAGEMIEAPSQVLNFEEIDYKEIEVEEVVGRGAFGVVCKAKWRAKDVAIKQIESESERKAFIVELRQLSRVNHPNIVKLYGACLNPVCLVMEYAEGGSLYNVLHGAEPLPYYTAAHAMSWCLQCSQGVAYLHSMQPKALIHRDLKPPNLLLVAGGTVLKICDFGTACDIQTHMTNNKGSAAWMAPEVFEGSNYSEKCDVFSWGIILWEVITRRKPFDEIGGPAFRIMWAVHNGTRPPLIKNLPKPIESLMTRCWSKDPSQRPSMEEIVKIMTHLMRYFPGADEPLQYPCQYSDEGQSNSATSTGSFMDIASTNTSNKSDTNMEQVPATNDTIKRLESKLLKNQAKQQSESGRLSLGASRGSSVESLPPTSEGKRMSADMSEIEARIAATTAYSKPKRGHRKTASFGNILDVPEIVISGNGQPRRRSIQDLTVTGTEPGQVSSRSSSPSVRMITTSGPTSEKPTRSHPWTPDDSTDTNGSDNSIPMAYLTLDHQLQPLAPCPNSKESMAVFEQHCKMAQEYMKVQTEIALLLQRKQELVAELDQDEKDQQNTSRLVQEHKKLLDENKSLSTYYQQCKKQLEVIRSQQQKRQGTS
Particulars: at 1 µM.

The target in experiment [3] is T1, Mitogen-activated protein kinase kinase kinase 7 (Homo sapiens). As to conditions: at 10 µM.
The target in experiment [4] is T2, Serine/threonine-protein kinase TAO1 (Homo sapiens) (UniProt Q7L7X3).
T2 sequence (whole entry): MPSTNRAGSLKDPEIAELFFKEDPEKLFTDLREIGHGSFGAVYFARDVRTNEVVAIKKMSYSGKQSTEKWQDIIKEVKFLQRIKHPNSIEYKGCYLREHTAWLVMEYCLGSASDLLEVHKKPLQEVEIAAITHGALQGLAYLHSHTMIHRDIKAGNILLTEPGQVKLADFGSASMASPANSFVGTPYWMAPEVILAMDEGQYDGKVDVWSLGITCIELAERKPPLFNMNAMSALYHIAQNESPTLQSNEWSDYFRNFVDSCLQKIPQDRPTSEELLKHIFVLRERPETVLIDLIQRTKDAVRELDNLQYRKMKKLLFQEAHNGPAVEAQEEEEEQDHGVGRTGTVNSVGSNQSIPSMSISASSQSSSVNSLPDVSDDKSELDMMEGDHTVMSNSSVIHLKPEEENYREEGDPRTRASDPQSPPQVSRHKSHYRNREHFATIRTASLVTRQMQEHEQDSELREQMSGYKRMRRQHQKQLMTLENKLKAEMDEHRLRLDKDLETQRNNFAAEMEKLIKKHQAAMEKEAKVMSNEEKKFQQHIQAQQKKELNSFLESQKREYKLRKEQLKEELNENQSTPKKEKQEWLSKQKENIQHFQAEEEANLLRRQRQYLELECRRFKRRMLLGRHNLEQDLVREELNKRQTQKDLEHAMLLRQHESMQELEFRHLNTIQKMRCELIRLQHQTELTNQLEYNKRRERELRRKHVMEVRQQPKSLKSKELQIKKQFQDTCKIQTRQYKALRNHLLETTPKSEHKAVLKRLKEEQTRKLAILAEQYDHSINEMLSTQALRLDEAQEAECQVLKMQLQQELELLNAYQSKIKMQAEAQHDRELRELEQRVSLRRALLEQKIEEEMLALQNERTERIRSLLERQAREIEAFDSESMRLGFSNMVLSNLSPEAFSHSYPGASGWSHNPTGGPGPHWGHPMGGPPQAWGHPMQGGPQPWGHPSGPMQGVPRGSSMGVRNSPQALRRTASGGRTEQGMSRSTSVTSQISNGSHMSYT
Particulars: at 10 µM.

For experiment [5], the target named is T3, Serine/threonine-protein kinase TAO2 (Homo sapiens) (UniProt Q9UL54).
T3 sequence (whole entry): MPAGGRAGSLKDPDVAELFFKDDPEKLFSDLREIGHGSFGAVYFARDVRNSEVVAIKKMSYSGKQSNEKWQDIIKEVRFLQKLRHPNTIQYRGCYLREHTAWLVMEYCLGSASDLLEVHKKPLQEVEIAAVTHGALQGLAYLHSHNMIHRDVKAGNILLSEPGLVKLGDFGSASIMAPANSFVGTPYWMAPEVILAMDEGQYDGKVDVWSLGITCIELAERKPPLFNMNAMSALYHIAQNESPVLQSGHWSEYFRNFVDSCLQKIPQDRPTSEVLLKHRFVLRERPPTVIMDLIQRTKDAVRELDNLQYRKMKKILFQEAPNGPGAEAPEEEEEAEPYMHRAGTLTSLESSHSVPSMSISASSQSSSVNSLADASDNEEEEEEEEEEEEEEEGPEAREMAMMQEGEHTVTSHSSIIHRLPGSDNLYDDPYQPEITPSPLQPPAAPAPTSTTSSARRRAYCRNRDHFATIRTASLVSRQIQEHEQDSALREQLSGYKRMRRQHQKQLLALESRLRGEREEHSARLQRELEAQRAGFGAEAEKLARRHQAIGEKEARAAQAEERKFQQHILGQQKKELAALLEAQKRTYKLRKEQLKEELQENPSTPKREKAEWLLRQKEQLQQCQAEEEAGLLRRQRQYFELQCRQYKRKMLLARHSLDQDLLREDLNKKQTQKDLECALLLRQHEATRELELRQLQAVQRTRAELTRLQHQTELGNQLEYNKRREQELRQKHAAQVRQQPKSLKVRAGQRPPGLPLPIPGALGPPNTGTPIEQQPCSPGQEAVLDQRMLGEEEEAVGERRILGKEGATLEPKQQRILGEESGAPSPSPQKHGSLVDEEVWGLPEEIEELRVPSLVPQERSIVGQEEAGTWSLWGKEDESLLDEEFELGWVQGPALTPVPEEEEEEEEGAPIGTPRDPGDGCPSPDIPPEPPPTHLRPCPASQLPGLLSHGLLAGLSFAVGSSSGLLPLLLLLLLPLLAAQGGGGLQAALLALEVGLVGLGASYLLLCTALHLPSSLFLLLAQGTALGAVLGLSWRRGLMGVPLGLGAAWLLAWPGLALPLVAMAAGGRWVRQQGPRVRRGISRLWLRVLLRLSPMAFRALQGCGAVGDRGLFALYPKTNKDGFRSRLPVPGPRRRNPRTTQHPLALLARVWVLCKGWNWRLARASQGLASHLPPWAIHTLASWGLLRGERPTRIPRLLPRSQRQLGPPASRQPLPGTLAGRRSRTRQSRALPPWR
Particulars: at 1 µM.

The target of experiment [6] is T3, Serine/threonine-protein kinase TAO2 (Homo sapiens). Particulars: at 10 µM.
In experiment [7] the target is T4, Serine/threonine-protein kinase TAO3 (Homo sapiens) (UniProt Q9H2K8).
T4 sequence (whole entry): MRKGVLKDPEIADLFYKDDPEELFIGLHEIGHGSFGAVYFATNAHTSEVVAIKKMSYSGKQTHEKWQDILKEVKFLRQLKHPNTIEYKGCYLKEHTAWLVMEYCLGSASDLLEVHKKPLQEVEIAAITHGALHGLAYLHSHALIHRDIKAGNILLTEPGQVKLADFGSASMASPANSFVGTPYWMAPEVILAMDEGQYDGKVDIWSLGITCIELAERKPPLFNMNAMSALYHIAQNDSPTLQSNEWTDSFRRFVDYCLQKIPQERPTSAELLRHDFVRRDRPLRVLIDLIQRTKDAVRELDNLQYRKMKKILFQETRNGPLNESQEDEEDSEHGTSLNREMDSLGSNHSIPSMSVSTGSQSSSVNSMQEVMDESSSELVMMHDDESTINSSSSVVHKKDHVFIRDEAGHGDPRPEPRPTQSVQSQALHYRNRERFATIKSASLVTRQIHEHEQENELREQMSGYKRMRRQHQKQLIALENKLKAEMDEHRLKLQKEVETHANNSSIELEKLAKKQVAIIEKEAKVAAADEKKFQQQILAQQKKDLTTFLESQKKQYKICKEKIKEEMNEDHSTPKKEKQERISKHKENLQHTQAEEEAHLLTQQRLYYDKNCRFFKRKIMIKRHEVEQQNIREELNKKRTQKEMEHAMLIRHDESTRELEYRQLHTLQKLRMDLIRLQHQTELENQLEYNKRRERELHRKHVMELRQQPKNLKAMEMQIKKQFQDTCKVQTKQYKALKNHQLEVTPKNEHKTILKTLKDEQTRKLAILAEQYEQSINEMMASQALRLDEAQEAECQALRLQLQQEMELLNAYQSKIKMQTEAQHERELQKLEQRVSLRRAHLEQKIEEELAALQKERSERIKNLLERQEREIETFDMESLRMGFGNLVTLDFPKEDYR
As to conditions: at 1 µM.

Experiment [8] has as its target T4, Serine/threonine-protein kinase TAO3 (Homo sapiens). Particulars: at 10 µM.

Regarding `COc1cc2ncnc(Nc3ccc(NC(=O)c4ccccc4)cc3)c2cc1OC`, the residual activity turned out to be 88% in experiment [1]; 107% in experiment [2]; 96% in experiment [3]; 94% in experiment [4]; 98% in experiment [5]; 83% in experiment [6]. Further, the values for the residual activity in experiment [7] and in experiment [8] were 102% and 84%, respectively.

Source of the values: ChEMBL document CHEMBL2218924, “A broad activity screen in support of a chemogenomic map for kinase signalling research and drug discovery” (Biochem J, 2013).
